# Reference: PubChem BioAssay (NCATS)
# Records with an inconclusive call do not appear. Activity calls are given as the source filed them. Unless noted, the call rests on the fitted dose curve; in most records, active means well fitted curve in the direction sought with a large enough effect; inconclusive means small, poorly fitted or top-dose-only effect, or another doubt; inactive means no such curve, though single readings can be large; an effect the other way counts as inactive or inconclusive.
# Tests used:
# [1] = qHTS profiling of the MIPE4 collection as inhibitors of Plasmodium falciparum (3D7) proliferation (AID 743344; call rule not given here;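 further: scaled between DMSO vehicle wells and 0.29 µM artemisinin as full inhibition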); conditions: P. falciparum 3D7 in erythrocytes, SYBR Green DNA fluorescence, 72 h; at 28.5 µM unless noted
# Procedure, shortened: (§1)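 Parasite DNA was quantified by SYBR Green I fluorescence (ex 485, em 535 nm) after overnight lysis in saponin/Triton buffer at room temperature. Cultures at 0.3% parasitemia and 2.5% hematocrit were first exposed to compound for 72 h at 37 C; signals were normalised to artemisinin (0.29 uM) and vehicle wells.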
# [2] = qHTS profiling of the MIPE4 collection as inhibitors of Plasmodium falciparum (DD2) proliferation (AID 743345; call rule not given here); conditions: P. falciparum Dd2 in erythrocytes, SYBR Green DNA, 72 h; at 28.5 µM unless noted
# Procedure, shortened: as §1
# [3] = qHTS profiling of the MIPE4 collection as inhibitors of Plasmodium falciparum (DD2) proliferation (Rep 2) (AID 743346; call rule not given here); conditions: P. falciparum Dd2 in erythrocytes, SYBR Green DNA, 72 h; at 28.5 µM unless noted
# Procedure, shortened: as §1
# [4] = qHTS profiling of the MIPE4 collection as inhibitors of Plasmodium falciparum (HB3) proliferation (AID 743347; call rule not given here;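 further: plate controls were DMSO vehicle wells for no effect and artemisinin wells for full effect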); conditions: P. falciparum HB3 in erythrocytes, SYBR Green DNA, 72 h; at 28.5 µM unless noted
# Procedure, shortened: as §1
# [5] = High-throughput drug toxicity screening in the BPDCN cell line Gen2.2 (AID 1224824; call rule not given here;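 further: cells exposed to compounds for 48 h before reading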); conditions: Gen2.2 BPDCN cells; at 45.8 µM (top of the series) unless noted
# Procedure, shortened: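 Seed 500 exponentially growing Gen2.2 cells/well; add compounds by pin tool; incubate 48 h, 37 °C, 5% CO2; add CellTiter-Glo, 15 min RT; read luminescence. % activity vs DMSO (100%) and bortezomib (0%).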
# [6] = qHTS assay for measurement of the activity of small molecule inhibitors on Zika virus induced Caspase-3 activity in human iPSC derived neural progenitor cells (hNPCs) (AID 1224857); further: % of control where 0% means no effect; nearly all actives have a fitted effect of over 65% in size
# Procedure, shortened: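 Percent inhibition of virus-induced caspase-3/7 luminescence (Caspase-Glo), scaled between uninfected cells and Zika-infected cells. hNPCs received compound 1 hr before ZIKV at 2 FFU/cell, with 6 hours infection at 37 C.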
# [7] = qHTS assay for measurement of the activity of small molecule inhibitors on Zika virus induced Caspase-3 activity in human astrocytoma cells (AID 1224859);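 further: plate controls were ZIKV-infected untreated cells for no effect and uninfected cells for full effect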
# Procedure, shortened: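 Luminescent caspase-3/7 read-out (30 min reagent, room temperature) in human SNB-19 cells infected 6 h with ZIKV (2 FFU/cell) after 1 h compound pre-incubation; Data were normalised to uninfected and infected wells.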
# [8] = qHTS Screen of the MIPE 4.0 Collection Against Ewings Sarcoma (TC71) (AID 1259253); further: nearly all actives have a fitted effect of over 40% in size; further: potency means the concentration at half of the fitted maximal effect
# Procedure, shortened: (§2)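 After a 4 h attachment period in RPMI/5% FBS, cells were pin-dosed with test compounds; DMSO served as negative and 9.2 uM bortezomib (final) as positive control. Luminescent CellTiter-Glo signal at 48 h defined viability.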
# [9] = qHTS Screen of the MIPE 4.0 Collection Against Ewings Sarcoma (EW8) (AID 1259255); further: nearly all actives have a fitted effect of over 35% in size; further: potency means the concentration at half of the fitted maximal effect;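 on viability: 100% = DMSO-treated cells and 0% = medium-only wells without cells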
# Procedure, shortened: as §2
# [10] = qHTS profiling for inhibitors of Plasmodium falciparum (HB3) proliferation (AID 743324); conditions: Plasmodium falciparum HB3 blood-stage proliferation; at 28.7 µM (top of the series) unless noted;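 further: 100% = DMSO vehicle wells and 0% = artemisinin-treated control wells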
# Procedure, shortened: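 SYBR Green fluorescence (485 ex/535 em) of lysed cultures, incubated overnight at room temperature in the dark, quantifies parasite DNA. Infected erythrocytes at 0.3% parasitemia and 2.5% hematocrit were exposed 72 h; values normalized to DMSO and 0.29 uM artemisinin controls.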
# [11] = qHTS Screen of the MIPE 4.0 Collection Against Ewings Sarcoma (TC32) (AID 1259256); further: potency means the concentration at half of the fitted maximal effect; nearly all actives have a fitted effect of over 45% in size
# Procedure, shortened: as §2
# [12] = Identifying Small Molecule Inhibitors of Pancreatic Cancer Stem Cells (A2780, Spheroid) (AID 1259357); conditions: Potency: A2780 spheroid viability;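 further: spheroids pre-formed over 14 days in stem cell medium on hydrogel; compound exposure lasted 48 h before the ATP luminescence read; 100% = DMSO treated cells and 0% = wells without cells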
# Procedure, shortened: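 Viability is scored by CellTiter-Glo luminescence 48 h after dosing, expressed as percent activity against vehicle and no-cell references. Spheroid formats rely on cells cultured 14 days in stem cell media beforehand.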
# [13] = Identifying Small Molecule Inhibitors of Pancreatic Cancer Stem Cells (SN12C, Adherent) (AID 1259358);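 further: cell survival measured after 48 h of compound exposure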
# Procedure, shortened: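 Adherent (2D) versus sphere (3D) formats; spheres generated 14 d in SCM beforehand. Compound transferred by pin tool after 4 h, 48 h incubation, CellTiter-Glo endpoint.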
# [14] = P-glycoprotein substrates identified in KB-3-1 adenocarcinoma cell line, qHTS therapeutic library screen (AID 1346986); further: nearly all actives have a fitted effect of over 60% in size
# Procedure, shortened: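 Dose-response cytotoxicity, KB-3-1 vs P-gp-high KB-8-5-11, no colchicine in assay medium. Read: CellTiter-Glo at 72 h.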
# [15] = qHTS Screen of the MIPE 4.0 Collection Against Ewings Sarcoma (RDES) (AID 1259252); further: nearly all actives have a fitted effect of over 35% in size; further: potency means the concentration at half of the fitted maximal effect
# Procedure, shortened: as §2
Structure (SMILES),"parasite growth, % of DMSO control [1] [%]","parasite growth remaining, % of DMSO control (lower = more inhibition) [2] [%]","parasite growth, % of control (lower = inhibition) [3] [%]","growth, % of control [4] [%]","cell viability, % of control (lower = more cytotoxic) [5] [%]",Potency [6],Potency [7],Potency [8],Potency [9],"remaining proliferation (% of control), lower = more inhibition [10] [%]",Potency [11],Potency [12],Potency [13],Potency [14],Potency [15]
CC[C@@H]([C@H](C)O)n1ncn(-c2ccc(N3CCN(c4ccc(OCC5CO[C@@](Cn6cncn6)(c6ccc(F)cc6F)C5)cc4)CC3)cc2)c1=O (stereo not given in full),6.37,9.01,20.2,5.52,169,inactive,inactive,inactive,inactive,,,,,,
O=C(O)C1=NC(C(=O)O)CC(C=CN2c3cc(O)c(OC4OC(CO)C(O)C(O)C4O)cc3CC2C(=O)O)=C1 (stereo not given),93,104,76.3,92,267,inactive,inactive,inactive,inactive,,,,,,
Cc1ccc(NC(=O)c2ccc(CN3CCN(C)CC3)cc2)cc1Nc1nc(-c2cccnc2)cs1,9.29,12,12.5,4.3,14.8,,inactive,23.5 µM (active),23.5 µM (active),4.39,26.4 µM (active),inactive,inactive,inactive,
CN1[C@H]2CC[C@H]1CC(OC(=O)c1c[nH]c3ccccc13)C2 (stereo not given in full),53,26.8,19.2,22,99,inactive,inactive,18.7 µM (active),4.18 µM (active),,3.32 µM (active),,,,
C[C@@H](NC(=O)c1ncnc(N)c1Cl)c1ncc(C(=O)Nc2cc(C(F)(F)F)c(Cl)cn2)s1,63.1,87.8,58.8,,2.67,inactive,inactive,,,,23.5 µM (active),,,inactive,23.5 µM (active)
CC=C1C2C=C(C)CC1(N)c1ccc(=O)[nH]c1C2 (stereo not given),100,19.1,,,164,inactive,inactive,23.5 µM (active),,,,,,,inactive
Cc1cccc(-c2[nH]c(C(C)(C)C)nc2-c2ccc3c(c2)OCO3)n1,9.08,19.7,10.1,8.33,235,inactive,inactive,,,,10.5 µM (active),,,,8.33 µM (active)
CC(C)c1c(C(=O)Nc2ccccc2)c(-c2ccccc2)c(-c2ccc(F)cc2)n1CC[C@H](O)C[C@@H](O)CC(=O)O,7.03,82.2,17.6,4.89,41.5,inactive,,14.8 µM (active),23.5 µM (active),,3.72 µM (active),,,,
